A short description of assay [1]: BSK_LPS_PGE2: BioMAP Diversity Plus: LPS Assay for Prostaglandin E2 (PGE2) Biomarker Activity (AID 2283082).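 For AC50: secreted prostaglandin E2 measured by ELISA in LPS-stimulated co-culture.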 The note with it: primary human HUVEC with PBMC; actives raise or lower the signal. The method in brief:
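PGE2 release measured by ELISA in an LPS-activated co-culture of human umbilical vein endothelial cells and peripheral blood mononuclear cells, read at 24 h post-dosing. DMSO served as baseline for bidirectional curve fitting.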

Read-out in assay [2]: Macrophage colony-stimulating factor (MCSF), CSF1 (gene 1435)
The experiment in a line: BSK_LPS_MCSF: BioMAP Diversity Plus: LPS Assay for Macrophage colony-stimulating factor (MCSF) Biomarker Activity (AID 2283083). The note with it: primary human HUVEC with PBMC; actives raise or lower the signal. The method in brief:
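Compound is added to a human vascular primary co-culture of umbilical vein endothelium and blood mononuclear cells. After 24 h, M-CSF is quantified by ELISA. Signal changes are fitted in both directions against DMSO.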

Read-out in assay [3]: Tissue Factor, F3 (gene 2152)
The assay is described as follows: BSK_LPS_TissueFactor: BioMAP Diversity Plus: LPS Assay for Tissue Factor Biomarker Activity (AID 2283084). The note with it: primary human HUVEC with PBMC; actives raise or lower the signal. In outline: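 In this co-culture system of umbilical vein endothelium with PBMC, stimulated with LPS, cell-surface CD142 is detected by ELISA at 24 h. Endpoint values derive from bidirectional fitting, DMSO serving as baseline.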

Read-out in assay [4]: Tumor necrosis factor (Homo sapiens) (UniProt P01375)
The assay is described as follows: BSK_LPS_TNFa: BioMAP Diversity Plus: LPS Assay for Tumour Necrosis Factor alpha (TNFa) Biomarker Activity (AID 2283085).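 For AC50: TNFa protein level quantified by ELISA in the co-culture.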 The note with it: primary human HUVEC with PBMC; actives raise or lower the signal. In outline: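 TNFa was quantified by ELISA in LPS-activated co-cultures of human endothelial cells and PBMC, 24 h post-dosing. Both increases and decreases versus DMSO were fitted.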

Read-out in assay [5]: Vascular cell adhesion molecule 1 (VCAM1), VCAM1 (gene 7412)
The experiment in a line: BSK_LPS_VCAM1: BioMAP Diversity Plus: LPS Assay for Vascular cell adhesion molecule 1 (VCAM1) Biomarker Activity (AID 2283086). The conditions noted are these: primary human HUVEC with PBMC; actives raise or lower the signal. In outline: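 VCAM-1 quantified by ELISA in an LPS-activated co-culture of human endothelial cells and peripheral blood mononuclear cells, read 24 h post-treatment. Fitted in both directions versus DMSO; parallel SRB staining flags overt cytotoxicity.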

Read-out in assay [6]: CD38, CD38 (gene 952)
The experiment in a line: BSK_SAg_CD38: BioMAP Diversity Plus: SAg Assay for CD38 Biomarker Activity (AID 2283087). The conditions noted are these: primary human HUVEC with PBMC; actives raise or lower the signal. In outline:
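CD38 quantified by ELISA (fluorescence) in a superantigen-activated endothelial cell–PBMC co-culture at 24 h post-dose. Activity fitted in both directions relative to DMSO; parallel SRB and Alamar Blue cytotoxicity read-outs.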

Read-out in assay [7]: CD40, CD40 (gene 958)
The experiment in a line: BSK_SAg_CD40: BioMAP Diversity Plus: SAg Assay for CD40 Biomarker Activity (AID 2283088). The conditions noted are these: primary human HUVEC with PBMC; actives raise or lower the signal. The method in brief:
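Fluorescence ELISA read-out of CD40 from umbilical vein endothelium plus peripheral blood mononuclear cells, sampled 24 h after dosing. Values come from bidirectional curve fitting with DMSO as baseline.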

Read-out in assay [8]: CD69, CD69 (gene 969)
The experiment in a line: BSK_SAg_CD69: BioMAP Diversity Plus: SAg Assay for CD69 Biomarker Activity (AID 2283089).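 For AC50: cell surface CD69 protein quantified by ELISA with fluorescence detection.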 The note with it: primary human HUVEC with PBMC; actives raise or lower the signal. The method in brief:
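ELISA, fluorescence read-out: CD69 on human umbilical vein endothelial cell + PBMC co-culture, 24 h post-dosing. Gain or loss of signal fitted bidirectionally against DMSO baseline.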

Read-out in assay [9]: Monocyte Chemoattractant Protein-1 (MCP1), CCL2 (gene 6347)
The assay is described as follows: BSK_SAg_MCP1: BioMAP Diversity Plus: SAg Assay for Monocyte Chemoattractant Protein-1 (MCP1) Biomarker Activity (AID 2283090). The note with it: primary human HUVEC with PBMC; actives raise or lower the signal. The method in brief: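 Values derive from bidirectional fitting of ELISA-measured MCP1 against DMSO controls. Readings were taken 24 h after dosing human vascular endothelial cells co-cultured with peripheral blood mononuclear cells under superantigen stimulation.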

Read-out in assay [10]: E-selectin (Homo sapiens) (UniProt P16581)
The experiment in a line: BSK_SAg_Eselectin: BioMAP Diversity Plus: SAg Assay for Eselectin Biomarker Activity (AID 2283091). The conditions noted are these: primary human HUVEC with PBMC; actives raise or lower the signal. The method in brief: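 Primary human endothelial cells and peripheral blood mononuclear cells were co-cultured and exposed to chemical for 24 hours. E-selectin levels were then quantified by ELISA, with bidirectional curve fitting normalised to DMSO controls.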

Read-out in assay [11]: Monokine induced gamma interferon (MIG), CXCL9 (gene 4283)
The experiment in a line: BSK_SAg_MIG: BioMAP Diversity Plus: SAg Assay for Monokine induced gamma interferon (MIG) Biomarker Activity (AID 2283092). The note with it: primary human HUVEC with PBMC; actives raise or lower the signal. In outline:
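ELISA readout of MIG/CXCL9; primary human umbilical vein endothelial cells co-cultured with peripheral blood mononuclear cells; 24 h post-dose; gain/loss fit vs DMSO baseline.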

A short description of assay [12]: BSK_SAg_PBMCCytotoxicity: PBMC Cytotoxicity Assessment in the BioMAP Diversity Plus: SAg Assay (AID 2283093).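 For AC50: PBMC superantigen activated with SEB plus TSST-1 one hour after compound addition.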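 Note: fitted both ways against DMSO so a hit may be loss or gain of signal.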 The conditions noted are these: primary human HUVEC with PBMC. The method in brief: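 PBMC viability by Alamar Blue reduction, fluorescence read at 546/580 nm after 6 h dye exposure. Cells were dosed 1 h before SEB plus TSST-1 activation (20 ng/mL final each), then held 90 h; endothelial/PBMC human co-culture.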

Read-out in assay [13]: Interleukin-8 (IL8), CXCL8 (gene 3576)
The experiment in a line: BSK_SAg_IL8: BioMAP Diversity Plus: SAg Assay for Interleukin-8 (IL8) Biomarker Activity (AID 2283094). The note with it: primary human HUVEC with PBMC; actives raise or lower the signal. The method in brief:
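ELISA readout of IL-8 from a superantigen-activated endothelial/PBMC primary human co-culture, taken 24 h post-dosing and fitted in both directions against DMSO; parallel SRB total-protein staining flags overt cytotoxicity.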

Assay [14] in a line: BSK_SAg_Proliferation: Cell Proliferation Assessment in the BioMAP Diversity Plus: SAg Assay (AID 2283095).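 Note: relative cell number as total protein by SRB absorbance in sub-confluent culture.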 The note with it: primary human HUVEC with PBMC. In outline: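 Relative cell number in the endothelial cell/PBMC co-culture was quantified at 96 h by SRB staining (0.1% SRB, 10% TCA fixation, read at 560 nm). Curves were fitted in both directions relative to DMSO baseline.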

Assay [15] can be described thus: BSK_SAg_SRB: Viability Assessment in the BioMAP Diversity Plus: SAg Assay (AID 2283096).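 Note: cells read one day after compound addition; hits may be either gain or loss of signal compared with DMSO.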 The conditions noted are these: primary human HUVEC with PBMC. In outline: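 Compounds were added to a human vascular co-culture of umbilical vein endothelium and PBMC. After 24 h, parallel cultures were fixed with 10% TCA, stained with 0.1% sulforhodamine B and read at 560 nm. Gain or loss of signal was fitted relative to DMSO.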

Assay [16] concerns the target human CYP2A6, CYP2A6 (gene 1548) (UniProt P11509). The experiment in a line: NVS_ADME_hCYP2A6: NovaScreen (NVS) CYP450-related Enzyme Activity (ADME) Assay for human CYP2A6 (AID 2283099; active = hit-call score of the fitted dose curve at least 0.9, where 1 is the maximum). The method in brief: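 Recombinant human CYP2A6 from insect cells was incubated with chemical for 0.5 h and activity read by fluorescence. Single-concentration duplicates at 10 uM preceded concentration-response testing to 20 uM, with activity referenced to acetonitrile.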

The target in assay [17] is human CYP1A1, CYP1A1 (gene 1543) (UniProt P04798). The assay is described as follows: NVS_ADME_hCYP1A1: NovaScreen (NVS) CYP450-related Enzyme Activity (ADME) Assay for human CYP1A1 (AID 2283100; active = hit-call score of the fitted dose curve at least 0.9, where 1 is the maximum). The method in brief:
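Compounds first went through duplicate single-concentration testing at 10 uM against purified CYP1A1. Those passing a threshold such as 30% inhibition entered singleton dose-response, highest concentration 20 uM. Signal was fluorescence measured after 1 hour.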

In assay [18] the target is human CYP2B6, CYP2B6 (gene 1555) (UniProt P20813). The assay is described as follows: NVS_ADME_hCYP2B6: NovaScreen (NVS) CYP450-related Enzyme Activity (ADME) Assay for human CYP2B6 (AID 2283101; active = hit-call score of the fitted dose curve at least 0.9, where 1 is the maximum). In outline: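 Fluorescence-based enzyme activity of recombinant human CYP2B6, measured 1 h post-dose against acetonitrile vehicle baseline. Screened at a single concentration of 10 uM in duplicate before concentration-response follow-up.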
Chain of human CYP2B6, CYP2B6 (gene 1555) (P20813 whole entry, looked up): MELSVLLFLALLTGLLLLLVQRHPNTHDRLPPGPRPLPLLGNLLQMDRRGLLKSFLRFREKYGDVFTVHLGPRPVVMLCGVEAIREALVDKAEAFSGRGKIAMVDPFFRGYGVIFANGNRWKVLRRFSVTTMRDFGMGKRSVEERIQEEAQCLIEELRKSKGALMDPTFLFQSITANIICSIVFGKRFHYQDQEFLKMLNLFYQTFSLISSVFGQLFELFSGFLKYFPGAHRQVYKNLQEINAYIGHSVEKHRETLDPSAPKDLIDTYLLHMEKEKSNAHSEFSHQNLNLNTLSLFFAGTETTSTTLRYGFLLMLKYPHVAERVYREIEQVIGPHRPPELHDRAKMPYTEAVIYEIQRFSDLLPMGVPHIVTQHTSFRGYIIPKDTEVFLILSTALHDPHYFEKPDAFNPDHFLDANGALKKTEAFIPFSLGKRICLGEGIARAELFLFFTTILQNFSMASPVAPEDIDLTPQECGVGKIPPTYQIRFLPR

Assay [19] has as its target human CYP1A2, CYP1A2 (gene 1544) (UniProt P05177). The assay is described as follows: NVS_ADME_hCYP1A2: NovaScreen (NVS) CYP450-related Enzyme Activity (ADME) Assay for human CYP1A2 (AID 2283102; active = hit-call score of the fitted dose curve at least 0.9, where 1 is the maximum;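 note: fluorescence from turnover of a fluorogenic substrate by recombinant insect-cell CYP1A2; potency for inhibition since loss of fluorescence marks reduced CYP1A2 activity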). The method in brief:
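Compounds were tested at 10 uM in duplicate against recombinant CYP1A2 produced in insect cells. Enzyme activity was measured by fluorescence 0.5 h after dosing, with loss of signal versus acetonitrile control. Active compounds were re-tested in concentration series.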

Results filed as inconclusive are left out. Activity calls are given as the source filed them. Rule for the calls, unless noted: active = hit-call score of the fitted dose curve at least 0.9, where 1 is the maximum; inactive = score below 0.9.

Chain of Tumor necrosis factor (Homo sapiens) (P01375 whole entry, looked up): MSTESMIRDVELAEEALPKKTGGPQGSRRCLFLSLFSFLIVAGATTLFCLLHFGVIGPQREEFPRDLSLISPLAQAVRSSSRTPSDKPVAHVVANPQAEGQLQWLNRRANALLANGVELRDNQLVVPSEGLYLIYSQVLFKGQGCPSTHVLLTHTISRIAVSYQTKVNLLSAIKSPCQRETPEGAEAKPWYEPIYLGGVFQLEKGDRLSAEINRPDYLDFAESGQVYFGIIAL
Chain of E-selectin (Homo sapiens) (P16581 whole entry, looked up): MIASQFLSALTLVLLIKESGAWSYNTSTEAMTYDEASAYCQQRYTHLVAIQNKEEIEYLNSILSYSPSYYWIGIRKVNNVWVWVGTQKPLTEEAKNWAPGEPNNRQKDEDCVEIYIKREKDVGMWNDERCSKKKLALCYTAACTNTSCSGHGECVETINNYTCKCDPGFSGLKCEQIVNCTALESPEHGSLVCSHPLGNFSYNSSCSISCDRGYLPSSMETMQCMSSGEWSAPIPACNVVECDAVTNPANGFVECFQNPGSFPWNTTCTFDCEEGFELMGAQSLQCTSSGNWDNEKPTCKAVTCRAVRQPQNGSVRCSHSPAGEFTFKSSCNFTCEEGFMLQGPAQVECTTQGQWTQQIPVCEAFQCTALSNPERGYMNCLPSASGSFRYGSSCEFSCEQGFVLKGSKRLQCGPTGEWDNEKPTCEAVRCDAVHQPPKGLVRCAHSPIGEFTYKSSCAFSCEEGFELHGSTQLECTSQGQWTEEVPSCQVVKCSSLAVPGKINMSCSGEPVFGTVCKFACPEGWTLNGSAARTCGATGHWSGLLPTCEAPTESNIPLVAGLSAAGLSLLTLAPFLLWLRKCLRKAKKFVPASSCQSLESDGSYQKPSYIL
Chain of human CYP2A6, CYP2A6 (gene 1548) (P11509 whole entry, looked up): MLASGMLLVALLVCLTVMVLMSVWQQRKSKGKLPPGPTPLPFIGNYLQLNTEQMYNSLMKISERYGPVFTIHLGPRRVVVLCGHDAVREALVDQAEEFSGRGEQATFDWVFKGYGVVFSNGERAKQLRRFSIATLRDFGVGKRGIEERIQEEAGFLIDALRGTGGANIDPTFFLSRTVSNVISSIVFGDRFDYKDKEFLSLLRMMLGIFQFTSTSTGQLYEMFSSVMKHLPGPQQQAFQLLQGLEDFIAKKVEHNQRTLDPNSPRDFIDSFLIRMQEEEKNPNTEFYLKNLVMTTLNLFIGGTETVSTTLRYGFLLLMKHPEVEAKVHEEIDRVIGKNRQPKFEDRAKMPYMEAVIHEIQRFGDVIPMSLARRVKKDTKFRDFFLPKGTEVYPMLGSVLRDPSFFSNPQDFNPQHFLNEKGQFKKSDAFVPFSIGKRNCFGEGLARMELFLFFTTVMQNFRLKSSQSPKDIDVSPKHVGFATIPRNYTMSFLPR
Chain of human CYP1A2, CYP1A2 (gene 1544) (P05177 whole entry, looked up): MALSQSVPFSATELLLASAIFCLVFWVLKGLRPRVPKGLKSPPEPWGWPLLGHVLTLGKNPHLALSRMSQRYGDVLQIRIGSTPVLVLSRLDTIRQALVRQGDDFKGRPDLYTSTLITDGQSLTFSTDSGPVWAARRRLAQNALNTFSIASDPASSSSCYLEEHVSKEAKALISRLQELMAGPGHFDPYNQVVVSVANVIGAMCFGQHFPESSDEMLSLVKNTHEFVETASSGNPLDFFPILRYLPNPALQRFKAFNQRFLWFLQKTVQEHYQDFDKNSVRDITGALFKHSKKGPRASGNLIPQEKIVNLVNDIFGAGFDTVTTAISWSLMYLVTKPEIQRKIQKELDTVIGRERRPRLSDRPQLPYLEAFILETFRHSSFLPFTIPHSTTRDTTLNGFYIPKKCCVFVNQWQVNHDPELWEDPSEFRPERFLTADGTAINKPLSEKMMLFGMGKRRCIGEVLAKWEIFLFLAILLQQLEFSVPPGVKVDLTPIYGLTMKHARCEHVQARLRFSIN
Chain of human CYP1A1, CYP1A1 (gene 1543) (P04798 whole entry, looked up): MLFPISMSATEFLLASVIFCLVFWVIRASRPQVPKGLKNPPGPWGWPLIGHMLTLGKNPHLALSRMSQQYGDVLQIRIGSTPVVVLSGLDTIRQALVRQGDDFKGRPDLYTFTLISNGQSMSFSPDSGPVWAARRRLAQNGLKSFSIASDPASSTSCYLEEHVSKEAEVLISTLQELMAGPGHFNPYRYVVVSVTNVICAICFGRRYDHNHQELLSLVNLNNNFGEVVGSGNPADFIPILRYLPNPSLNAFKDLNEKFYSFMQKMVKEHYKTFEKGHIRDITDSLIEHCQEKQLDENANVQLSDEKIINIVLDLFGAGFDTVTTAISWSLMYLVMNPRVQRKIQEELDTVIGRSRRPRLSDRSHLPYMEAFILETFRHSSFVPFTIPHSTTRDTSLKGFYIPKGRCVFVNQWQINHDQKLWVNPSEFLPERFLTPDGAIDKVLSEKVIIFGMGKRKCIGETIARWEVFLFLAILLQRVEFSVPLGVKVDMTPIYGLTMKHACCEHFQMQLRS

Turning to `CN(C)c1ccccc1`, the outcome in assay [1], in assay [2], in assay [3], in assay [4], in assay [5] and in assay [6] was inactive. Besides, the result in assay [7], in [8], in [9], in assay [10], in [11] and in assay [12] was inactive. For the same molecule, the result in assay [13], in assay [14] and in assay [15] was inactive.

As to `c1ccc(C2CO2)cc1` (centres undefined), the result in assay [1], in assay [2], in [3], in [4], in [5] and in assay [6] was inactive. The result in [7], in assay [8], in assay [9], in [10], in assay [11] and in assay [12] was inactive. Besides, the outcome in assay [13], in assay [14] and in assay [15] was inactive.

What is called AC50 is the midpoint of the concentration-response curve, whichever way the signal moves. As for `O=C(N[C@H](c1ccccc1)[C@@H]1CN2CCC1CC2)c1c(Cl)ccc(C(F)(F)F)c1Cl`, the AC50 was 4.3 µM (active) in [1]; 17.7 µM (active) in assay [5]; 29.7 µM (active) in assay [6]; 29.7 µM (active) in assay [8]; 14.7 µM (active) in assay [12]; 20.2 µM (active) in [13]. Besides, the AC50 in assay [14] was 29.7 µM (active). For the same molecule, the outcome in [2], in assay [3], in assay [4], in assay [7], in assay [9] and in assay [10] was inactive. Moreover, the outcome in assay [11], in [15] and in assay [16] was inactive.

On to `CCCCCCCCn1sccc1=O`, for which the AC50 in assay [1] was 0.857 µM (active); in assay [2], 7.58 µM (active); in assay [3], 4.04 µM (active); in [4] it was 1.04 µM (active); in assay [5] it was 6.97 µM (active); in [6], 7.73 µM (active). Moreover, the AC50 is 10.2 µM (active) in [7]; 10.7 µM (active) in [8]; 11.7 µM (active) in [9]; 12.8 µM (active) in assay [10]; 14.2 µM (active) in assay [11]; 3.84 µM (active) in assay [12]. The AC50 in assay [13] was 13.4 µM (active); in assay [14] it was 1.76 µM (active); in [16] it was 4.74 µM (active); in assay [18], 0.975 µM (active); in assay [19], 5.97 µM (active). In addition, the result in assay [17] was inactive.

The record behind these values is PubChem BioAssay (EPA / NIEHS).
